# PubChem BioAssay (Tox21)
# Results filed as inconclusive are left out. Entries that show only a call come without a potency. Unmarked numbers belong to inactive results. Activity calls are given as the source filed them. The call rests on the fitted dose curve; in most records, active means well fitted cell-killing curve with a large enough effect in the repeat runs; inconclusive means weak or mixed curves, or effect the other way; inactive means flat fitted curve, though single readings scatter.
# How the values were obtained:
# [1] = cAMP Responsive Elements (CRE) small molecule antagonists, cell-based qHTS assay: qHTS cell viability counter screen (AID 2060913); conditions: CRE-bla HEK293T viability, CellTiter-Glo luminescence, 5 h; series mostly up to 92.4 µM; further: nearly all actives have a fitted effect of over 40% in size
# Procedure, shortened: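 HEK293T CRE-bla, 2,000 cells/well, 18 h preincubation; cpd in DMSO + NKH477 0.25 uM final, 3 h 37 C/5% CO2; LiveBLAzer 2 h RT, then CellTiter-Glo 30 min RT, luminescence.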
# [2] = cAMP Responsive Elements (CRE) small molecule agonists, cell-based qHTS assay: qHTS cell viability counter screen (AID 2060914); conditions: CRE-bla HEK293T viability, CellTiter-Glo luminescence, 5 h; series mostly up to 92.4 µM; further: nearly all actives have a fitted effect of over 50% in size
# Procedure, shortened: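 Luminescence read-out (CellTiter-Glo, 30 min RT) of ATP-based viability in CRE-bla HEK 293T cells, run in the same wells as the β-lactamase reporter assay after 3 h compound treatment at 37 °C.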
SMILES,Potency [1],Potency [2],"viability change, negative = cytotoxic [1]","activity change, negative = cytotoxicity [2]"
NC(=O)C(=O)N/N=C/c1ccc([N+](=O)[O-])o1,inactive,inactive,,
CC1(C)CC(N=C=O)CC(C)(CN=C=O)C1 (stereo not drawn),inactive,inactive,,
C=CC(=O)O,inactive,inactive,,
O=S(=O)(O)c1cc(S(=O)(=O)O)c2ccc3c(S(=O)(=O)O)cc(S(=O)(=O)O)c4ccc1c2c43,,,3.35% [at 18.9 µM],-11.7% [at 18.9 µM]
